Measurements: PubChem BioAssay AID489025 (Southern Research Specialized Biocontainment Screening …, 2010)
In all, about 2,300 compounds went through this assay and about 790 (34%) were called active. How the calls were made is not given here. This is one part of the list. Results with a measured potency or affinity are listed apart.

Assay: THP-1 cell cytotoxicity, dose response, cytotoxicity control for non-replicating M. tuberculosis project (AID 489025)
Conditions: THP-1 cell viability; series mostly up to 40 µM
For `CCCc1cc(C(=O)Nc2ccccc2SC)no1`, the outcome was “inactive”. For `Cc1c(-c2ccc(Br)cc2)nc2ccccn12`, the outcome was “inactive”. In the case of `CCOC(=O)c1c(C)nc2cc(C)ccn12`, the outcome is reported as “inactive”. For `c1ccc(-c2noc(CC3CCCCC3)n2)nc1`, the outcome was “inactive”. In the case of `CCCCCC1CC(CC(=O)NC(=S)Nc2ccc([N+](=O)[O-])cc2)C(=O)O1` (stereo not given), the outcome is reported as “inactive”. With `O=C(N/N=C/c1ccc[nH]1)c1ccc(Cl)cc1` the outcome was “inactive”. For `Cc1ccc(-c2nnc(NC3CCCC3)s2)cc1`, the outcome was “inactive”. In the case of `CCOC(=O)COc1cc(N)c(Cl)cc1Cl`, the outcome is reported as “inactive”. For `CCCCc1ccc(NS(=O)(=O)c2c(C)n(C)c(=O)n(C)c2=O)cc1`, the outcome was “inactive”. For `CN1CCN(/N=C/c2ccc(-c3ccc([N+](=O)[O-])cc3Cl)o2)CC1`, the outcome was “inactive”. In the case of `c1ccc(-c2nnc(SCc3cn4ccsc4n3)o2)cc1`, the outcome is reported as “inactive”. With `COC(=O)[C@@H](NC(=O)c1cc(COc2cncc(Cl)c2)on1)c1ccccc1` the outcome was “inactive”. In the case of `CCCCCCOc1ccc(C(=O)O)cc1C#N`, the outcome is reported as “inactive”. For `N#CC(C(=O)NCc1ccco1)c1nc2ccccc2nc1N1CCOCC1` (stereo not given), the outcome was “inactive”. In the case of `CCOC(=O)C1CCN(c2nc3cc(OC)ccc3cc2C#N)CC1`, the outcome is reported as “inactive”. With `Cc1ccc(C)c(NC(=O)COC(=O)c2cc3ccccc3oc2=O)c1` the outcome was “inactive”. For `CC(NC(=O)COc1ccc(-c2ccccc2)cc1)C1CCCO1` (stereo not given), the outcome was “inactive”. With `CC(C)OC(=O)COc1ccc(-c2ccccc2)cc1` the outcome was “inactive”. For `COC(=O)c1ccc(CSc2nnc(-c3ccncc3)o2)o1`, the outcome was “inactive”. In the case of `COCCCn1c(=NC(=O)c2ccccc2)c(C#N)cc2c(=O)n3cccc(C)c3nc21`, the outcome is reported as “inactive”. With `O=C(COC(=O)c1ccccn1)Nc1cccc(Cl)c1Cl` the outcome was “inactive”. In the case of `O=C(Nc1ccn(Cc2ccccc2)n1)c1ccc(F)cc1`, the outcome is reported as “inactive”. For `CN(CCCCOc1ccc(F)cc1)Cc1ccccc1`, the outcome was “inactive”. In the case of `C=CCN=C1SC(CC)C(=O)N1S(=O)(=O)c1ccc(C)cc1` (stereo not given), the outcome is reported as “inactive”. For `Cc1ccc(Sc2ccc(/C=C3/C(=O)NN(c4ccccc4)C3=O)o2)cc1`, the outcome was “inactive”. With `Cc1ccc(N=Nc2c(C)[nH]n(C(N)=S)c2=O)cc1C` the outcome was “inactive”. In the case of `O=[N+]([O-])c1ccccc1C1Nc2cccc3cccc(c23)N1`, the outcome is reported as “inactive”. With `CCOc1ccc(NCC(=O)c2ccc(C)cc2)cc1` the outcome was “inactive”. In the case of `Cc1cc(/C=N\NC(=O)c2cccs2)c(C)n1-c1ccc2ncccc2c1`, the outcome is reported as “inactive”. With `NC(N)=N/N=C/c1cccc([N+](=O)[O-])c1O` the outcome was “inactive”. For `Cc1cccc(Cc2cnc(NC(=O)C3=NCCN3)s2)c1`, the outcome was “inactive”. In the case of `COc1cc(/C=C2/C(=O)NN(c3ccc(Cl)cc3)C2=O)ccc1OC(=O)c1ccco1`, the outcome is reported as “inactive”. In the case of `COC(=O)C1CC(=O)N(c2ccc(OCc3ccccc3Cl)cc2)C1` (stereo not given), the outcome is reported as “inactive”. In the case of `O=C(CCC1CCCCC1)NCc1ccc(F)cc1`, the outcome is reported as “inactive”. For `Cc1nnc(N/N=C/c2ccc(-c3ccccc3F)o2)n1N`, the outcome was “inactive”. With `CN1C(c2ccccc2)CC(=NO)CC1c1ccccc1` (stereo not given) the outcome was “inactive”. With `CC(CN1CCOCC1)OC(=O)c1ccc2c(c1)OCCO2` (stereo not given) the outcome was “inactive”. In the case of `O=C(COC(=O)Cc1ccc(Br)cc1)Nc1ccc(N2CCOCC2)cc1`, the outcome is reported as “inactive”. For `Cc1[nH]n2c(=O)c3c(nc2c1-c1ccccc1)CCCC3`, the outcome was “inactive”. For `N/C(=N\OC(=O)CC1CCCCC1)c1ccncc1`, the outcome was “inactive”. For `CCOC(=O)CN(C#N)c1nc(N(C)C)nc(N(C)C)n1`, the outcome was “inactive”. With `O=C(N/N=C/c1coc2ccccc2c1=O)c1ccc(Cl)cc1` the outcome was “inactive”. With `O=C(N/N=C/c1ccc[nH]1)c1ccc2c(c1)OCO2` the outcome was “inactive”. For `CCOc1ccc(/C=N/OCC(=O)Nc2ccc3c(c2)OCO3)cc1`, the outcome was “inactive”. For `O=C(COc1ccc(F)cc1)Nc1ccc2c(c1)OCCO2`, the outcome was “inactive”. With `O=C(NCCc1c[nH]c2ccccc12)c1cc2ccccc2oc1=O` the outcome was “inactive”. For `Cc1nnc(SCCC(=O)Nc2ccc(Cl)cc2)o1`, the outcome was “inactive”. With `O=C(Nc1ncc2c(n1)-c1ccccc1OC2)c1ccc(F)cc1` the outcome was “inactive”. In the case of `O=C(Cc1ccccc1)Nc1ccc(C(=O)NCC2COc3ccccc3O2)cc1` (stereo not given), the outcome is reported as “inactive”. With `N#Cc1ccc(COC(=O)CCc2c[nH]c3ccccc23)cc1` the outcome was “inactive”. With `O=C(COC(=O)CCc1c[nH]c2ccccc12)NCc1ccc(Cl)cc1` the outcome was “inactive”. With `O=C(COC(=O)CCc1c[nH]c2ccccc12)NCc1ccc2c(c1)OCO2` the outcome was “inactive”. For `COc1ccc(OC(=O)CCc2c[nH]c3ccccc23)cc1`, the outcome was “inactive”. In the case of `Cc1cc(C)c2sc(NC(=O)C3=COCCO3)nc2c1`, the outcome is reported as “inactive”. With `O=c1cc(-c2ccncc2)oc2c1ccc1ccccc12` the outcome was “inactive”. For `Cc1ccc(N/N=C2\CS(=O)(=O)N(C)c3ccsc32)cc1`, the outcome was “inactive”. With `CCCCOC(=O)C1CCCC(C(=O)OCCCC)N1` (stereo not given) the outcome was “inactive”. In the case of `CCN1CCC(=NNC(=O)c2ccco2)CC1`, the outcome is reported as “inactive”. With `CCOC(=O)c1ccc(N=CC2=C(O)CC(C)(C)CC2=O)cc1` the outcome was “inactive”. For `CCCn1nnnc1NC(=O)COc1ccc(Br)cc1`, the outcome was “inactive”. For `CCCn1nnnc1NC(=O)c1cc(Cl)ccc1Cl`, the outcome was “inactive”. With `CCOC(=O)C(C)Oc1cc(Cl)c(C=O)cc1OC` (stereo not given) the outcome was “inactive”. With `Cc1ccc(N=Nc2c(C)[nH]n(C(N)=S)c2=O)cc1` the outcome was “inactive”. With `CSc1ccc(N=Nc2c(C)[nH]n(C)c2=O)cc1` the outcome was “inactive”. With `CCc1cc2c(=O)n(C(C)C(=O)OC3CCCCC3)cnc2s1` (stereo not given) the outcome was “inactive”. For `CC(C)(C)C(=O)COc1ccccc1[N+](=O)[O-]`, the outcome was “inactive”. In the case of `COc1ccccc1OCCNC(=O)c1cc([N+](=O)[O-])cc([N+](=O)[O-])c1`, the outcome is reported as “inactive”. With `CC1CCCN(CCCOc2ccc([N+](=O)[O-])cc2)C1` (stereo not given) the outcome was “inactive”. With `Cc1cccc(NC(=O)CCSc2nnc(Cc3ccccc3)o2)c1` the outcome was “inactive”. For `CCN1C(=O)CC(N2CCC(c3nc4ccccc4[nH]3)CC2)C1=O` (stereo not given), the outcome was “inactive”. For `CCOC(=O)C(=CNNc1cccc(Cl)c1)C(=O)OCC`, the outcome was “inactive”. For `Cc1ccc2[nH]c3c(c2c1)CCCC3NCCO` (stereo not given), the outcome was “inactive”. In the case of `Cc1ccc2c(c1)c1c3n2CCN=C3CCC1`, the outcome is reported as “inactive”. In the case of `OCC1(CCOc2ccccc2)CCN(Cc2cc(Cl)ccc2O)CC1`, the outcome is reported as “inactive”. For `COc1ccc(C2(O)CCN(CCCCOc3ccccc3)CC2)cc1`, the outcome was “inactive”. In the case of `COc1cc(NCCC(=O)c2cccs2)c(OC)cc1Cl`, the outcome is reported as “inactive”. With `Cc1cc(=O)n2cccc(O)c2n1` the outcome was “inactive”. For `CC(C)(C)c1ccc(NC(=O)COc2ccc(-n3ccnc3)cc2)cc1`, the outcome was “inactive”. With `Clc1ccc(SCCCCn2ccnc2)cc1` the outcome was “inactive”. With `O=C(O)c1ccc(NS(=O)(=O)/C=C/c2ccccc2)cc1O` the outcome was “inactive”. In the case of `Cc1cc(C)cc(NC(=O)COC(=O)CC2CCCC2)c1`, the outcome is reported as “inactive”. With `O=C(COc1ccc(Nc2ccccc2)cc1)OCC(=O)N1CCCCC1` the outcome was “inactive”. In the case of `COc1cccc(CC2(CO)CCCN(Cc3sc(N4CCCC4)nc3Cl)C2)c1` (stereo not given), the outcome is reported as “inactive”. With `O=C(COc1ccc(Cl)cc1)Nc1ccc(Cl)cn1` the outcome was “inactive”. In the case of `CCCc1nnc(-c2ccc(OC)cc2)o1`, the outcome is reported as “inactive”. With `c1ccc(-c2n[nH]c(-c3ccccn3)n2)nc1` the outcome was “inactive”. For `O=C(COc1ccc(Cl)cc1)Nc1ccccc1Cl`, the outcome was “inactive”. In the case of `CC(C)(C)OC(=O)NCCc1nnc(S(=O)(=O)Cc2ccc(Cl)cc2Cl)o1`, the outcome is reported as “inactive”. In the case of `OCC#CCSc1nnc(-c2ccc(Br)cc2)o1`, the outcome is reported as “inactive”. For `Cc1cccc(NCc2nnc(-c3ccccc3)o2)c1C`, the outcome was “inactive”. With `CCOc1ccc(-c2ccc(SCC)nn2)cc1` the outcome was “inactive”. For `O=C(CCSc1ccccn1)c1ccccc1`, the outcome was “inactive”. In the case of `O=C(NC1CCCC1)c1nc2c(nnn2Cc2cccc(Cl)c2)c(=O)[nH]1`, the outcome is reported as “inactive”. With `CC(C)(C)c1ccc(OCCC(=O)OCC(=O)NC2CCCCC2)cc1` the outcome was “inactive”. For `CC(C)(C)c1ccc(-c2nc(C#N)c(NCCCn3ccnc3)o2)cc1`, the outcome was “inactive”. In the case of `N#Cc1nc(-c2cccs2)oc1NCCc1ccccc1`, the outcome is reported as “inactive”. For `CCOCCOC(=O)COc1ccc2c(-c3ccccc3)cc(=O)oc2c1`, the outcome was “inactive”. For `CCc1nnc(NC(=O)CN2CCN(Cc3ccc(F)cc3)CC2)s1`, the outcome was “inactive”. In the case of `Cc1ccc2nc(NC(=O)COC(=O)c3ccc(Br)o3)sc2c1`, the outcome is reported as “inactive”. With `CC1CCN(C(=O)COC(=O)CCc2c[nH]c3ccccc23)CC1` the outcome was “inactive”. With `COc1ccc2c3c(cccc13)OCC2=O` the outcome was “inactive”. For `O=C1/C(=C/c2cccs2)COc2ccccc21`, the outcome was “inactive”. For `O=C(c1ccco1)N1CCN(c2ccc(F)cc2)CC1`, the outcome was “inactive”. For `O=S(=O)(NCc1cccnc1)c1ccc(Cl)c(Cl)c1Cl`, the outcome was “inactive”. For `Cc1cc(C=C2C(=O)NC(=S)NC2=O)c(C)n1C1CCCC1`, the outcome was “inactive”. For `CCCn1nnnc1NCc1ccc(CC)cc1`, the outcome was “inactive”. With `CCCCCCCC(=O)N/N=C(/C)c1c(O)cc(C)oc1=O` the outcome was “inactive”. For `Cc1ccc(NCCC(=O)c2cccs2)cc1`, the outcome was “inactive”. With `O=C(N/N=C/C=C/c1ccccc1)c1ccccn1` the outcome was “inactive”. In the case of `CCc1ccc(/C=N/NC(=O)c2ccccn2)cc1`, the outcome is reported as “inactive”. For `CCCCCCCC(=O)NNC(=O)c1ccc(F)cc1`, the outcome was “inactive”. In the case of `Cc1ccc(-c2noc(CCCC(=O)Nc3cccnc3)n2)cc1`, the outcome is reported as “inactive”. For `CCCCn1nnc(NC(=O)COc2ccc(Cl)c(C)c2)n1`, the outcome was “inactive”. For `CCCOC(=O)c1ccc(NC(=O)c2ccccc2OC)cc1`, the outcome was “inactive”. In the case of `CN1CCC(O)(c2ccc(Cl)cc2)C(C(=O)c2ccc(Cl)cc2)C1` (stereo not given), the outcome is reported as “inactive”. With `CCN(CC)S(=O)(=O)c1ccc(C(=O)OCn2nnc3ccccc3c2=O)cc1` the outcome was “inactive”. With `C/C(=N\NC(=O)c1ccco1)c1cc(Cl)sc1Cl` the outcome was “inactive”. For `C=C1Cn2c(nnc2-c2ccc(Cl)cc2)S1`, the outcome was “inactive”. In the case of `O=C(COc1ccccc1)NC1CCCCC1`, the outcome is reported as “inactive”. With `O=C(OCn1nnc2ccccc2c1=O)C1CCCCC1` the outcome was “inactive”. In the case of `Cc1ccc2nc(C)c3c(c2c1)COC3`, the outcome is reported as “inactive”. In the case of `CCOC(=O)COc1ccc2c(c1)C(=O)CC1(CCCCC1)O2`, the outcome is reported as “inactive”. With `CCOc1ccc(NC(=O)CCNC(=O)c2ccc(Br)cc2)cc1` the outcome was “inactive”. In the case of `O=C(c1ccc(-c2ccc([N+](=O)[O-])cc2)o1)N1CCN(S(=O)(=O)c2cccs2)CC1`, the outcome is reported as “inactive”. For `CC1CCN(C(=O)c2ccc(-c3ccccc3Cl)o2)CC1`, the outcome was “inactive”.
